From PubChem
The list is not random: actives were taken first. Their share in the collection is about 12%.
NS1 inh – influenza NS1 inhibition; Potency, µM (titrated, usually from 46.1 µM), inactives show at the highest dose activity, positive = more growth; actives 0.4% (n = 270,000); AID 2326; calls by dose curve; also: actives are rising curves; nearly all actives have a fitted effect of over 50% in size
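S. cerevisiae expressing influenza A NS1, grown in glucose, washed, then diluted 1:100 into pH 6.0 -URA galactose medium with 23 nl compound. Growth recovery read as OD600; NS1-free strain serves as control.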
AMA1-RON2 inh – AMA1-RON2 (P. falciparum) interaction inhibition. AlphaScreen AMA1-biotinylated RON2 peptide binding. Potency, µM (series often up to 58.2 µM), without a hit: top-dose activity change, negative = inhibition, most hits filed as inhibitors. actives 0.2% (n = 360,000);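 also: 0% = vehicle wells and -100% = peptide control; nearly all actives have a fitted effect of over 45% in size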
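AMA1 (3D7) with his tag at 25 nM final met compounds first, then biotinylated RON2 peptide at 25 nM; detection used donor plus acceptor beads, 10 µg/mL apiece, read by AlphaScreen after 30 min at room temperature.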
Pf growth 48h – P. falciparum growth inhibition at 48 hours (one generation) | AID 504832 | P. falciparum luciferase growth in erythrocytes, 48 h | Potency, µM (series often up to 28.7 µM), inactives show at the top dose activity change, negative = inhibition, usual class: inhibitors | actives 5.9% (n = 310,000); also: % is scaled to controls: 0 for no effect and ±100 for the full control effect
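First compound was added to culture medium, then infected red cells at 0.1% parasitemia and 2% hematocrit (final). After incubation at 37 C under 5% CO2, luciferase detection reagent was dispensed and light output recorded.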
Pf growth 96h – inhibits malaria parasite growth, 96 h | P. falciparum luciferase reporter growth, 96 h | Potency, µM (top dose mostly 28.7 µM), without a hit: top-dose activity change, negative = inhibition, hits mostly inhibitors | actives 6.9% (n = 320,000) | AID 504834; also: % is scaled to controls: 0 for no effect and ±100 for the full control effect
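Infected RBCs, 2% Hct / 0.05% parasitemia final; luciferase-reporter P. falciparum; cpd 96 h, 37 C, 5% CO2; luciferase detection reagent; luminescence.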
HCV inhibitor – blocks hepatitis C virus; Huh7.5.1 HCVcc-Cre infection, luciferase reporter, 44 h; Potency, µM (series often up to 41.8 µM), for inactives: at the top dose activity change, negative = inhibition, most hits filed as inhibitors; actives 3.4% (n = 340,000); AID 651820; also: % is scaled to controls: 0 for no effect and ±100 for the full control effect
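Whole-lifecycle infectious HCVcc-Cre system; cells 1,000/well, compound then virus (~0.5 moi) added 4 h after plating, 44 h culture. Luciferase read 15 sec following 15 min substrate incubation, room temp.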
SARS PLP yeast – blocks SARS-CoV papain-like protease in a yeast assay | S. cerevisiae expressing SARS-CoV PLpro, growth rescue | Potency, µM (series often up to 32.9 µM), for inactives: at the highest dose activity, positive = growth rescue, hits mostly activators | actives 0.19% (n = 330,000); calls by dose curve; also: 0% is about no effect; nearly all actives have a fitted effect of over 55% in size
* marks the source's active call; other numbers are inactive results; ? = inconclusive; / = no result shown; ! = not confirmed by another sample; [ ] = another dose, or the depositor's remark. Unless noted, calls follow the shape of the dose curve; as a rule, active = well fitted curve in the direction sought with a large enough effect; inconclusive = small, poorly fitted or top-dose-only effect, or another doubt; inactive = no such curve, though single readings can be large; an effect the other way counts as inactive or inconclusive. Potency is read from the fitted curve at half-maximal effect.

SMILES	NS1 inh	AMA1-RON2 inh	Pf growth 48h	Pf growth 96h	HCV inhibitor	SARS PLP yeast
O=C(CN1CCc2ccccc2C1)Nc1cc(S(=O)(=O)N2CCOCC2)ccc1N1CCCC1	-2%	0%	?	?	0%	1%
Cc1ccc(Cl)cc1Nc1nc(-c2sc(NC(=O)C(C)(C)C)nc2C)cs1	16%	69%	8.3µM*	5.2µM*	2%	4%
N#CCNc1ccc([N+](=O)[O-])cc1C#N	3%	10%	13%	24%	-2%	0%
O=[N+]([O-])c1cccnc1Oc1ccc(C2SCCS2)cc1	5%	-17%	4.7µM*	10µM*	1%	0%
O=C(COC(=O)c1ccc([N+](=O)[O-])s1)Nc1ccccc1	-48%	-3%	2%	-23%	34%	-80%
COC(=O)c1ccc(Cn2nnc3c(=O)[nH]c(C4CCCN(S(=O)(=O)c5ccccc5)C4)nc32)cc1 (centres undefined)	18%	-3%	?	1%	6%	-4%
CCCCCC(=O)Nc1ccc(-c2csc(N)n2)cc1	/	-12%	?	3%	?	0%
COC(=O)c1cccc(C23CC4(C2)[C@H](CN(Cc2ccc(-c5ccccc5)cc2)[C@@H]4c2ccccc2)C3c2ccccc2)c1 (some centres undefined)	6%	3%	12µM*	1.7µM*	-8%	2%
O=C(CCC(=O)c1ccc(F)cc1)NC1CCCN(Cc2ccccc2F)C1 (centres undefined)	11%	0%	1%	13µM*	-9%	0%
COC(=O)C1=C(C)NC(C)=C(C(=O)OC)C1c1ccccc1[N+](=O)[O-]	-27%	-2%	?	?	?	2µM*
CN1CCN(C(=O)c2ccc(CN3CCOCC3)cc2)CC1	7%	1%	14%	/	1%	10%
CCNC(=S)Nn1cnc2ccccc21	7%	-3%	156%	46%	23%	-4%
CCCS(=O)(=O)N1CCN(C2CCC(C)CC2)CC1 (centres undefined)	0%	-15%	30%	10µM*	22%	1%
Cc1cc(S(=O)(=O)NCCCN2CCOCC2)c(Cl)cc1Cl	2%	1%	19%	58%	14%	0%
N#C/C(=C\c1ccc(-c2ccc(Br)cc2)o1)C(=O)NCCc1c[nH]c2ccccc12	18%	-11%	-6%	-6%	22µM*	-2%
CCOc1cc(N2CCOCC2)c(OCC)cc1NC(=O)CN1C(=O)NC(C)(c2ccc(OC)cc2)C1=O (centres undefined)	/	2%	/	/	-8%	/
CC(=O)Nc1ccc(Nc2nnc(-c3ccc(C)c(S(N)(=O)=O)c3)c3ccccc23)cc1	7%	25%	?	-2%	1%	1%
COCCOC(=O)C1=C(C)NC(C)=C(C(=O)OC(C)C)C1c1cccc([N+](=O)[O-])c1 (centres undefined)	-48%	-4%	9.3µM*	6.6µM*!	?	5%
CCn1cc(C2=NOC(C(=O)O)C2)c(C)n1 (centres undefined)	8%	13%	12%	5.9µM*	/	4%
CN(Cc1ccccc1)C(=O)c1csc([C@H]2C[C@H](O)[C@@H](CO)O2)n1	/	0%	/	/	/	/
CCOc1ccc(N(CC(=O)N2CCC(Cc3ccccc3)CC2)S(C)(=O)=O)cc1	-1%	-15%	55%	-18%	?	1%
Cc1ccc(NNC(=O)Nc2ccc(Cl)cc2)nn1	-4%	38%	33%	27%	14%	-17%
O=C(COc1ccc([N+](=O)[O-])cc1)N1CCN(c2nnc(-c3ccccc3)c3ccccc23)CC1	-39%	-9%	8%	13%	13µM*	-1%
O=C(COc1ccc(S(=O)(=O)Nc2ccccc2)cc1)NCc1ccncc1	6%	2%	1%	90%	3%	5%
Cc1cc(C(=O)CSc2nnc(-c3ccccc3)o2)c(C)n1CC1COc2ccccc2O1 (centres undefined)	3%	-4%	?	3.3µM*	-4%	6%
SMILES	NS1 inh	AMA1-RON2 inh	Pf growth 48h	Pf growth 96h	HCV inhibitor	SARS PLP yeast
O=C(Nc1ccc(-c2ccccc2)cc1)c1ccco1	/	15%	-16%	4.7µM*	6%	-12%
Cc1ccc2nc(NC(=O)CNS(=O)(=O)c3ccc(Br)s3)sc2c1	-9%	16%	67%	30%	11%	1%
O=C(CSc1n[nH]c(-c2ccccn2)n1)Nc1ccc(Cl)cc1	-26%	-86%	?	33%	5µM*	-3%
COc1cc(CN2CCN(CC#Cc3ccccc3)CC2CCO)cc(OC)c1 (centres undefined)	-11%	1%	-15%	?	12%	0%
Cc1cc(C)c2[nH]c(=O)c(C(c3nnnn3C(C)(C)C)N3CCN(C(=O)c4ccco4)CC3)cc2c1 (centres undefined)	-9%	6%	?	/	-5%	3%
CCN(C(=O)Cn1c(=O)n2nc(CCn3nc(C)cc3C)nc2c2ccccc21)c1cccc(C)c1	4%	-1%	31%	2.6µM*	/	2%
Cn1c(=O)[nH]c(=O)c2c1nc(N1CCCCC1)n2CCCSc1nnnn1-c1ccccc1	-4%	1%	?	?	-1%	-21%
CSc1nc(C2CC2)cc(-c2cccs2)c1C#N	3%	-11%	9%	?	11µM*	-5%
CCCCCCCCCC[N+](C)(C)CC/C=C1/c2ccccc2Sc2ccc(Cl)cc21	-4%	-15%	/	3.7µM*	?	-2%
CCc1ccc(O)c(N=Cc2ccccc2O)c1	-9%	30%	?	/	2%	-5%
O=C(/C=C/c1ccc(Cl)cc1)Nc1cc(S(=O)(=O)N2CCOCC2)ccc1N1CCOCC1	/	-27%	/	/	?	7%
COc1ccc(CC(=O)N2CCN(c3ccccc3OC)CC2)cc1OC	5%	-6%	6%	?	-23%	-4%
Cc1ccc(S(=O)(=O)c2nc(Nc3ccccc3)sc2Cl)cc1	-2%	-9%	7%	0%	11µM*	-94%
Cc1cc(C)nc(SCC(=O)N/N=C/c2cc(C)n(-c3ccccc3C)c2C)n1	10%	19%	5.2µM*	?	17%	-26%
CCS(=O)(=O)N1CCC(N2CCC(C)CC2)CC1	3%	-15%	7%	18%	-9%	3%
CCCSc1nsc(NC(=O)Nc2ccc(F)cc2F)n1	-56%	0%	?	?	10µM*	-3%
COc1ccc(-c2nc(CS(=O)CC(=O)NCc3ccc4c(c3)OCO4)c(C)o2)cc1 (centres undefined)	7%	0%	/	4.7µM*	8%	7%
Cc1ccc(C2(c3ccc(C)cc3)CC2C(=O)Nc2ccc([N+](=O)[O-])cc2O)cc1 (centres undefined)	-34%	?	0.83µM*	0.66µM*	3.5µM*	-38%
O=C(c1ccc(CS(=O)Cc2ccc(Cl)cc2)o1)N1CCN(c2ccccn2)CC1 (centres undefined)	-16%	4%	-27%	10µM*	-24%	1%
CN1CCN(C2CCN(c3ccc(Nc4nnc(Cl)c(Nc5ccccc5S(C)(=O)=O)n4)c(OC(CF)CF)c3)CC2)CC1	/	-16%	/	/	11µM*	-4%
CCOC(=O)CNC(=O)CSc1nc(C(C)C)nc2c1cnn2-c1ccccc1	/	8%	/	/	/	/
